Nine compounds from PubChem BioAssay can be followed below.

The source made the active and inactive calls. Unless noted, the rule behind the calls is not given here.

Experiment [1] can be described thus: HepG2 liver cancer cell viability effects, profiling panel, resazurin fluorescence, 24 h, PK04 Diversity Set (AID 1172). Conditions: higher = more signal. On the technique in general: Resazurin is reduced to fluorescent resorufin, in cell work by metabolically active cells.
The nature of experiment [2]: basal S. cerevisiae growth modulation, no modifier, primary screen, OD600, strain BY4716, 24 h, basal condition (AID 1173). The following applies: OD600, 24 h, higher = more signal, called active from +8 up or from −8 down.
A short description of experiment [3]: MM1S myeloma cell viability, profiling panel, resazurin fluorescence, basal, 24 h, PK04 Diversity Set (AID 1174).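 Note: MM1S multiple myeloma cell line.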 The following applies: higher = more signal, called active from +8 up or from −8 down.
Experiment [4] addresses Dihydroorotate dehydrogenase (quinone), mitochondrial (Plasmodium falciparum (isolate 3D7)) (UniProt Q08210). The experiment in a line: PfDHODH enzyme inhibitors, primary screen, biochemical, C-terminal His tag, absorbance 600 nm (AID 1175).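 Note: recombinant parasite enzyme with a five histidine tag at its C terminus.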 The following applies: DCIP absorbance 600 nm, higher = more signal, called active from +8 up or from −8 down.
Experiment [5] can be described thus: S. cerevisiae RM11-1a growth modifiers, primary screen, strain RM11-1a, OD600, basal, 24 h (AID 1177).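 Note: cultures grown under basal conditions with no added stressor.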 The following applies: OD600, 24 h, higher = more signal, called active from +8 up or from −8 down.
Experiment [6] in a line: E. coli acrAB mutant growth effects, primary screen, E. coli filamentation inducers, strain DRC39, OD650, 24 h (AID 1178).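 Note: growth measured as culture turbidity by optical density at 650 nm.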 The following applies: higher = more signal, called active from +8 up or from −8 down.
Experiment [7] can be described thus: E. coli acrAB mutant growth effects, primary screen, E. coli filamentation inducers, strain DRC39, OD650, 48 h (AID 1179).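 Note: screen aims at cell division blockers that make cells filament.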 Conditions: E. coli DRC39 delta-acrAB growth, higher = more signal, called active from +8 up or from −8 down.
Experiment [8] can be described thus: RPMI8226 myeloma cell viability, profiling panel, resazurin fluorescence, basal, 24 h, PK04 Diversity Set (AID 1180).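 Note: RPMI8826 multiple myeloma cell line at 5000 cells per well.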 Conditions: higher = more signal.
The target in experiment [9] is E3 ubiquitin-protein ligase XIAP (Homo sapiens) (UniProt P98170). The experiment in a line: XIAP binders, primary screen, biophysical, small-molecule microarray, fluorescence 635 nm (AID 1181).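 Note: score merges 667 nm emission and signal to noise over triplicate slides.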 Conditions: small-molecule microarray binding, higher = more signal.
Sequence of E3 ubiquitin-protein ligase XIAP (Homo sapiens) (P98170 whole entry, looked up): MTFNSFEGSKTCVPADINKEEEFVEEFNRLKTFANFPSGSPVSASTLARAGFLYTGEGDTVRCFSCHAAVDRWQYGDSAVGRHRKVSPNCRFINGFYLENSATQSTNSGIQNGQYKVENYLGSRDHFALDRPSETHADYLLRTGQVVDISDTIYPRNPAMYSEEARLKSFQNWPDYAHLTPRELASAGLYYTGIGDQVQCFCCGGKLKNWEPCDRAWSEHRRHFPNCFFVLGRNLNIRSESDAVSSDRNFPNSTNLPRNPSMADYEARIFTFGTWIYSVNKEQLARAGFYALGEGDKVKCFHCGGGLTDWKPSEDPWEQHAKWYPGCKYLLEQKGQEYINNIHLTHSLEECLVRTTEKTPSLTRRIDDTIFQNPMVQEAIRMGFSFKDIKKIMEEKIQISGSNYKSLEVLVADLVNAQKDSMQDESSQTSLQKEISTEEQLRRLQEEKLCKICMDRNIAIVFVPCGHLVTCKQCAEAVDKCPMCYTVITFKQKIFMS
In experiment [10] the test system is XIP peptide (Xip251-270) binding. Briefly: small-molecule binders of XIP peptide, primary screen, biochemical, small-molecule microarray, fluorescence 635/667 nm, 0.1 µg/mL protein (AID 1182). The following applies: fluorescent protein binding, 635 nm, higher = more signal, called active from +8 up or from −8 down.
The test system of another experiment is XIP peptide (Xip251-270). Briefly: small-molecule binders of XIP peptide, primary screen, biochemical, small-molecule microarray, fluorescence 635/667 nm, 0.5 µg/mL protein (AID 1183). The following applies: small-molecule microarray binding, fluorescence 635 nm; higher = more signal.
Experiment [11] is described as follows: Plasmodium falciparum growth inhibition, primary screen, strain 3D7, DAPI fluorescence, 100 nL (AID 1184).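 Note: parasites grown inside human red blood cells in medium with human serum.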 The following applies: P. falciparum 3D7 growth, 3 d, higher = more signal.
In experiment [12] the target is Homeobox protein Hox-A13 (Mus musculus) (UniProt Q62424). The experiment in a line: inhibitors of HoxA13-DNA binding, primary screen, biochemical, fluorescence polarization, labeled oligonucleotide (AID 1185). The following applies: 15 min, higher = more signal, called active from +8 up or from −8 down. On the technique in general: In fluorescence polarisation assays a small probe gives low polarisation when free and higher when bound to something large.
Sequence of Homeobox protein Hox-A13 (Mus musculus) (Q62424 whole entry, looked up): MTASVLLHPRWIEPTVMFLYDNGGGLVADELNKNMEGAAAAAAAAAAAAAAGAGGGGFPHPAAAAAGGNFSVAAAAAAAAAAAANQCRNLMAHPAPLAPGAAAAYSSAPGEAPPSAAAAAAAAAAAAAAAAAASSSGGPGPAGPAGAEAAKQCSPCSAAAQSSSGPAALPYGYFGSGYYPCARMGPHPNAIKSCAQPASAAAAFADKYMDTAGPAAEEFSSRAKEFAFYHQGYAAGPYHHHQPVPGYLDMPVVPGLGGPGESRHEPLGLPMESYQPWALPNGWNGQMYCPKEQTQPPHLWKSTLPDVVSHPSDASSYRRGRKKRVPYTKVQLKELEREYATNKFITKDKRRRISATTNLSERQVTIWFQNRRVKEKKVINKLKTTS

Experiment [13] is described as follows: inhibitors of hydroxyurea-induced Chk1 phosphorylation, primary screen, imaging, HeLa, phospho-Chk1 antibody, percent positive cells (AID 1186). Conditions: hydroxyurea-induced phospho-Chk1 immunofluorescence imaging, higher = more signal.
Experiment [14] can be described thus: inhibitors of hydroxyurea-induced Chk1 phosphorylation, primary screen, imaging, HeLa, phospho-Chk1 nuclear intensity (AID 1187). The following applies: hydroxyurea-induced phospho-Chk1 immunofluorescence imaging, higher = more signal.

Sequence of Dihydroorotate dehydrogenase (quinone), mitochondrial (Plasmodium falciparum (isolate 3D7)) (Q08210 whole entry, looked up): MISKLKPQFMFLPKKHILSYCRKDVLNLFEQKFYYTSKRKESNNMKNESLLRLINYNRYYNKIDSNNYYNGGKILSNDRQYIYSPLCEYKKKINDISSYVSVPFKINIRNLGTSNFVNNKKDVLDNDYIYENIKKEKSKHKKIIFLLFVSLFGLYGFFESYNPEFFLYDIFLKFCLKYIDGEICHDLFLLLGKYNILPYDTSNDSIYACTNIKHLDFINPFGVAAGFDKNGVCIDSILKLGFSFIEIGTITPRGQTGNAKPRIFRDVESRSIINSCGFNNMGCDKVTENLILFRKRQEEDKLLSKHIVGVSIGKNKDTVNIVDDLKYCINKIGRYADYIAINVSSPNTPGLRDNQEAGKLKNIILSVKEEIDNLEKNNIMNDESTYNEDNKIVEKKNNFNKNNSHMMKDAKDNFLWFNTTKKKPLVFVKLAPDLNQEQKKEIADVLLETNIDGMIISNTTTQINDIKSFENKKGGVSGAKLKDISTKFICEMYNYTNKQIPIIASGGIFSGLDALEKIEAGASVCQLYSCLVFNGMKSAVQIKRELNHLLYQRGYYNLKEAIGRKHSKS

With `O=C1O[C@@H](c2ccccc2)[C@@H](c2ccccc2)N2[C@@H](c3ccc(O)cc3)[C@]3(C(=O)Nc4ccccc43)[C@@H](C(=O)N3CCN(c4ncccn4)CC3)[C@H]12`, the z-score in experiment [1] is 0.838; in experiment [2], -0.863 (inactive); in [3], -0.798 (inactive); in experiment [5], -0.0045 (inactive); in experiment [6], 0.208 (inactive); in [7] it was 1.05 (inactive). Also, the z-score in experiment [8] was -0.442; in experiment [11], -1.46; in experiment [12], -2.96 (inactive); in experiment [13] it was -0.231 (inactive); in experiment [14], -0.242 (inactive). The composite z-score in experiment [4] was -0.63 (inactive); in experiment [9] it was -0.311; in experiment [10], 1.55 (inactive); with XIP peptide (Xip251-270), -0.278.
Take `COCCOC(=O)N1C(=O)[C@@]2(c3cc(C#CCNC(N)=O)ccc31)[C@H](c1ccc(OCCO)cc1)N1[C@H](c3ccccc3)[C@H](c3ccccc3)OC(=O)[C@H]1[C@@H]2C(=O)Nc1nc2ccccc2s1`: the z-score is -0.265 in experiment [1]; 0.846 (inactive) in experiment [2]; 1.48 (inactive) in [3]; 2.46 (inactive) in experiment [5]; 0.24 (inactive) in [6]; 0.782 (inactive) in experiment [7]. In addition, the z-score in experiment [8] is 1.3; in experiment [11] it was -1.08; in experiment [12] it was 0.967 (inactive); in [13] it was 0.0818 (inactive); in experiment [14], 0.238 (inactive). For the same compound, the composite z-score was 0.665 (inactive) in [4], 0.0472 in experiment [9], 0.329 (inactive) in experiment [10] and -0.444 in the experiment with XIP peptide (Xip251-270).
On to `COc1cc(CO)cc(I)c1O[C@H]1C=C(C(=O)NCCO)C[C@@H](NCCc2c[nH]c3ccccc23)[C@@H]1O`, for which the z-score was 0.507 in experiment [1]; -8.04 (active) in [2]; 0.221 (inactive) in [3]; 0.216 (inactive) in [5]; 2.21 (inactive) in experiment [6]; -0.41 (inactive) in experiment [7]. For the same compound, the z-score in experiment [8] is 0.848; in experiment [11], -3; in [12], -7.08 (inactive); in experiment [13] it was -0.925 (inactive); in [14] it was -0.879 (inactive). In addition, the composite z-score is 1.23 (inactive) in experiment [4], -0.242 in experiment [9], -0.26 (inactive) in [10] and 0.0826 in the experiment with XIP peptide (Xip251-270).
`C=C(CCCC)C(=O)CC[C@@H](OC(=O)c1cccnc1)c1cccc(OCCO)c1`: the z-score is 0.147 in [1]; -1.41 (inactive) in [2]; -4.18 (inactive) in experiment [3]; 0.0831 (inactive) in experiment [5]; 1.24 (inactive) in experiment [6]; 0.543 (inactive) in experiment [7]. The z-score is -4.13 in experiment [8]; -2.81 in experiment [11]; -3.79 (inactive) in [12]; -0.279 (inactive) in experiment [13]; -0.326 (inactive) in experiment [14]. Moreover, the composite z-score in [4] is -1.57 (inactive); in experiment [9], -0.104; in [10], 1.48 (inactive); in the experiment with XIP peptide (Xip251-270), 0.702.
As for `C=CC[C@@]12N=C(c3ccc(OCCCO)cc3)O[C@@H]1c1ccccc1CN(Cc1ccccc1)C2=O`, the z-score in experiment [1] is -0.806; in experiment [2], -0.251 (inactive); in [3] it was -3.75 (inactive); in [5], 1.77 (inactive); in experiment [6], 1.4 (inactive); in experiment [7], 0.485 (inactive). The z-score is -3.21 in experiment [8]; -2.61 in experiment [11]; -1.94 (inactive) in [12]; -0.367 (inactive) in experiment [13]; 0.0207 (inactive) in [14]. The composite z-score in experiment [4] is 1.27 (inactive); in experiment [9] it was -0.0473; in [10], 1.54 (inactive); with XIP peptide (Xip251-270), 0.78.
Consider `C=C(/C(=C/C[C@@H](OC(=O)c1ccncc1)c1ccc(CO)o1)c1cnc2ccccc2c1)C(C)C`, for which the z-score was 0.0389 in [1]; -2.58 (inactive) in experiment [2]; 0.558 (inactive) in experiment [3]; -0.475 (inactive) in experiment [5]; 1.4 (inactive) in [6]; 0.811 (inactive) in experiment [7]. The z-score in experiment [8] was 1.17; in experiment [11] it was -0.599; in experiment [12], -4.89 (inactive); in experiment [13] it was -0.33 (inactive); in [14] it was -0.232 (inactive). The composite z-score is -6.53 (inactive) in experiment [4], 0.374 in experiment [9], 1.11 (inactive) in experiment [10] and 0.766 in the experiment on XIP peptide (Xip251-270).
Take `CCCNC(=O)[C@@]1(Sc2ccc(C)cc2)CC(=O)N(Cc2ccccc2Cl)[C@@H]1c1ccc(CO)cc1`: the z-score in experiment [1] was -0.48; in experiment [2] it was -0.573 (inactive); in experiment [3] it was 1.12 (inactive); in experiment [5], -2.58 (inactive); in [6] it was 1.23 (inactive); in experiment [7], 0.337 (inactive). Also, the z-score in experiment [8] was 1.13; in experiment [11], -1.79; in experiment [12], -1.4 (inactive); in [13], -0.423 (inactive); in experiment [14], -0.365 (inactive). Further, the composite z-score in experiment [4] is -3.67 (inactive); in experiment [9] it was 0.105; in experiment [10], 0.266 (inactive); in the experiment with XIP peptide (Xip251-270), -0.271.
On to `C=CC[C@@]1(C(=O)N2CCOCC2)N=C(c2ccc(OCCCO)cc2)O[C@@H]1c1ccccc1`, for which the z-score in experiment [1] is 0.781; in [2] it was -1.69 (inactive); in experiment [3] it was 1.1 (inactive); in experiment [5] it was 1.45 (inactive); in [6] it was 0.788 (inactive); in experiment [7] it was -0.0676 (inactive). The z-score in experiment [8] was 1.02; in experiment [11], -1.74; in [12] it was -5.67 (inactive); in experiment [13], -0.648 (inactive); in experiment [14], -0.241 (inactive). The composite z-score was 0.702 (inactive) in [4], -0.167 in experiment [9], 1.79 (inactive) in experiment [10] and -0.526 in the experiment on XIP peptide (Xip251-270).
On to `O=C1c2ccccc2[C@](Cc2ccccc2I)(C(=O)NCc2ccccc2)[C@H](c2ccc(CO)cc2)N1Cc1ccccc1C(F)(F)F`, for which the z-score was 0.716 in [1]; -0.712 (inactive) in experiment [2]; 1.32 (inactive) in experiment [3]; 0.758 (inactive) in experiment [5]; 0.0438 (inactive) in experiment [6]; 0.0442 (inactive) in experiment [7]. In addition, the z-score in experiment [8] was 1.21; in experiment [11], -0.794; in [12] it was -1.29 (inactive); in [13], -0.361 (inactive); in [14], -0.331 (inactive). In addition, the composite z-score in experiment [4] was 0.309 (inactive); in experiment [9], -0.17; in [10], 0.696 (inactive); in the experiment with XIP peptide (Xip251-270) it was -1.14.
